Shown are actives, neighbours in structure and some others; about 3.2% of the full set was active somewhere.
AMA1-RON2 inh: qHTS for Inhibitors of AMA1-RON; Towards Development of Antimalarial Drug Lead: Primary Screen; AlphaScreen AMA1-biotinylated RON2 peptide binding; 360,000 compounds, 0.2% hits; AID 720542, 2013; Plasmodium falciparum AMA1 (3D7) - RON2 peptide interaction; Potency, µM (doses to about 58.2 µM), without a hit: top-dose activity change, negative = inhibition, most hits filed as inhibitors;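 also: 0% = vehicle wells and -100% = peptide control; nearly all actives have a fitted effect of over 45% in size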
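AMA1 (3D7) with his tag at 25 nM final met compounds first, then biotinylated RON2 peptide at 25 nM; detection used donor plus acceptor beads, 10 µg/mL apiece, read by AlphaScreen after 30 min at room temperature.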
AmpC no deterg: qHTS Inhibitors of AmpC Beta-Lactamase (assay without detergent); P00811; AmpC nitrocefin hydrolysis, absorbance 480 nm, 0.0001% Triton; Potency, µM (top dose mostly 57.1 µM), inactives show at the top dose activity change, negative = inhibition, most hits filed as inhibitors; 330,000 compounds, 0.52% hits;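 also: plate controls were no compound for no effect and no enzyme for full effect; nearly all actives have a fitted effect of over 20% in size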
Target sequence (P00811 whole entry, looked up): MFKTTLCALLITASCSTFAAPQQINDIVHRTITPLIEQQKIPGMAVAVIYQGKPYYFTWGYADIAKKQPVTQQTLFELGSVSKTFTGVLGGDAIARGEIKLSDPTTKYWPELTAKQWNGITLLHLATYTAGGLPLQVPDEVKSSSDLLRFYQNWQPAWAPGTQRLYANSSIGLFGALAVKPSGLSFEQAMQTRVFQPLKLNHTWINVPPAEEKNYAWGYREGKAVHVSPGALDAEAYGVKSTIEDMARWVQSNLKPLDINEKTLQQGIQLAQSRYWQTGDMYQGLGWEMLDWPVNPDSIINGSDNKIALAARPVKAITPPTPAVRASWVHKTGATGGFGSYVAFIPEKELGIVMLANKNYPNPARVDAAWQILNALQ
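20 mM phosphate pH 7.0 + 0.01% (detergent screen) or 0.0001% Triton X-100; 5.3 nM AmpC reagent; cpd preinc 15 min RT; nitrocefin (800 uM stock) to start; A480 q20 s × 4 min; Activity was normalised to no-enzyme and no-compound control wells.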
RE007 growth inh: qHTS Assay for Inhibitors of the HIV-1 protein Vpr. S. pombe RE007 Vpr strain, BacTiter-Glo ATP luminescence, 24 h. Potency, µM (titrated, usually from 92.2 µM), without a hit: at the top dose activity change, negative = less growth, actives largely listed as inhibitors. 360,000 compounds, 0.21% hits; active = well fitted falling curve with a large enough effect; inconclusive = small, poorly fitted or top-dose-only effect; inactive = no such curve, though single readings can be large or run the other way; also: nearly all actives have a fitted effect of over 50% in size
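Fission yeast strain RE007, carrying one chromosomally integrated HIV-1 vpr copy, was seeded at OD 0.01 in PMG+AL medium with 23 nL pinned compound. After 24 h at 30 °C and 99% humidity, viability was read by BacTiter-Glo luminescence.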
Sm TGR inh: qHTS Assay for the Inhibitors of Schistosoma Mansoni Peroxiredoxins; Schistosoma mansoni thioredoxin glutathione reductase (TGR), Q962Y6; purified TGR, DTNB reduction, TNB absorbance 405 nm; Potency, µM (doses to about 114 µM), without a hit: top-dose activity change, negative = inhibition, usual class: inhibitors; 360,000 compounds, 3% hits; also: nearly all actives have a fitted effect of over 60% in size
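Kinetic colorimetric format: TGR-catalysed, NADPH-driven DTNB reduction monitored via TNB absorbance. Enzyme dispensed at 20 nM; compound exposure 15 min at room temperature before reaction start.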
AmpC detergent: qHTS Inhibitors of AmpC Beta-Lactamase (assay with detergent); 370,000 compounds, 0.041% hits; Potency, µM (series often up to 114 µM), for the others: top-dose activity change, negative = inhibition, most hits filed as inhibitors; AmpC hydrolysis of nitrocefin, absorbance 480 nm, 0.01% Triton;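 also: 0% = no-compound wells and -100% = no-enzyme wells; nearly all actives have a fitted effect of over 25% in size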
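AmpC (5.3 nM in the dispensed reagent) in 20 mM phosphate pH 7.0 with 0.01% (detergent screen) or 0.0001% Triton X-100 was preincubated with compounds for 15 min at room temperature. Nitrocefin was then added from an 800 uM solution, and hydrolysis was followed at 480 nm.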
* marks the source's active call; other numbers are inactive results; [ ] = another dose, or the depositor's remark. Unless noted, calls follow the shape of the dose curve; as a rule, active = well fitted curve in the direction sought with a large enough effect; inconclusive = small, poorly fitted or top-dose-only effect, or another doubt; inactive = no such curve, though single readings can be large; an effect the other way counts as inactive or inconclusive. Unless noted, % is scaled to controls: 0 for no effect and ±100 for the full control effect; potency is read from the fitted curve at half-maximal effect.

Results for Cc1ccc(S(=O)(=O)CCC(=O)N(CCCN2CCOCC2)c2nc3ccccc3s2)cc1 ?
AMA1-RON2 inh: inconclusive; AmpC no deterg: 165%; RE007 growth inh: -15%; Sm TGR inh: 14µM*; AmpC detergent: 1%

Results for CCc1ccc(-c2cc(C)no2)cc1S(=O)(=O)N1CCN(C(=O)c2ccco2)CC1 ?
AMA1-RON2 inh: -4%; AmpC no deterg: 137%; RE007 growth inh: 7%; Sm TGR inh: 45µM*; AmpC detergent: -1%

How did S=C(Nc1cccc(Cl)c1)NC1CCCCC1 do in these assays?
AMA1-RON2 inh: 14%; AmpC no deterg: -37%; RE007 growth inh: 0%; Sm TGR inh: 2%; AmpC detergent: 0%

What do the screens show for `Cc1c(Cl)cccc1-n1ncc(C(=O)Nc2ccc3c(c2)OCCO3)c1C1CCN(C(=O)OC(C)(C)C)CC1`?
Sm TGR inh: -6%; AmpC detergent: -3%

How did O=[N+]([O-])c1ccc(/C=C/C2=NN(c3ccccc3)C(c3ccco3)C2)o1 (stereo not given) do in these assays?
AMA1-RON2 inh: -19%; AmpC no deterg: -32%; RE007 growth inh: -19%; Sm TGR inh: 40µM*; AmpC detergent: 3%

Results for COc1ccc(/C(O)=C2/C(=O)C(=O)N(CCCN(C)C)C2c2ccc(C)o2)cc1Cl (stereo not given) ?
AmpC no deterg: 9%; Sm TGR inh: 45µM*; AmpC detergent: -7%

How did Cc1ccccc1NC(=O)C(=Cc1ccc(C(=O)O)cc1)C(=O)Nc1ccccc1C do in these assays?
AMA1-RON2 inh: 4%; AmpC no deterg: -25%; RE007 growth inh: 28%; Sm TGR inh: -8%; AmpC detergent: 1%

What do the screens show for `CCC(=O)c1ccc(OC(=O)c2cnccn2)cc1`?
AMA1-RON2 inh: 0%; AmpC no deterg: -18%[11.4 µM]; RE007 growth inh: -4%; Sm TGR inh: inconclusive; AmpC detergent: -15%

Results for CCCN=C1N/C(=C\c2ccco2)C(=O)N1c1ccccc1 ?
AMA1-RON2 inh: 20%; AmpC no deterg: -28%; RE007 growth inh: -20%; Sm TGR inh: 40µM*; AmpC detergent: -2%

How did C/C=C(\C)C(=O)NCCN1C2=NC[C@H](C(C)C)N2C[C@@H]1Cc1ccc(OC)cc1 do in these assays?
AMA1-RON2 inh: 148%; AmpC no deterg: 8%; RE007 growth inh: -1%; Sm TGR inh: 0%; AmpC detergent: -6%

What do the screens show for `COc1cccc(C2C=C(c3ccc(Br)s3)Nc3ncnn32)c1OC` (stereo not given)?
AMA1-RON2 inh: 29%; AmpC no deterg: -13%; RE007 growth inh: -6%; Sm TGR inh: inconclusive; AmpC detergent: -1%

What do the screens show for `CCNC(=O)c1c(NC(=O)Cc2coc3ccc(CC)cc23)sc2c1CCCC2`?
Sm TGR inh: 5%; AmpC detergent: -6%

What do the screens show for `CCOc1c(Cl)cc(CNc2ccc(N3CCCC3)cc2)cc1OC`?
AMA1-RON2 inh: -11%; AmpC no deterg: -17%; RE007 growth inh: -17%; Sm TGR inh: 13µM*; AmpC detergent: inconclusive

Results for CSc1nc(O)c(C(c2ccccc2)c2c(O)nc(SC)[nH]c2=O)c(=O)[nH]1 ?
AMA1-RON2 inh: 2%; AmpC no deterg: -1%; RE007 growth inh: 3%; Sm TGR inh: 7.9µM*; AmpC detergent: 5%

What do the screens show for `Cc1ccc(CNC(=O)CSc2nc(=O)n(Cc3ccco3)c3c2CCC3)cc1`?
Sm TGR inh: 40µM*; AmpC detergent: 3%

How did Cc1nc2ccccc2n2c(O)c(CC(=O)O)cc12 do in these assays?
AMA1-RON2 inh: -1%; AmpC no deterg: -20%; RE007 growth inh: -1%; Sm TGR inh: 35µM*; AmpC detergent: 1%

How did Cc1cc2c(N)cccc2nn1 do in these assays?
AMA1-RON2 inh: inconclusive; AmpC no deterg: -10%; RE007 growth inh: -11%; Sm TGR inh: 25µM*; AmpC detergent: 0%

Results for O=C(CSc1nc2ccc(NC(=O)c3ccccc3C(=O)O)cc2s1)Nc1ccc(F)c([N+](=O)[O-])c1 ?
AMA1-RON2 inh: -20%; AmpC no deterg: 18µM*; RE007 growth inh: 1%; Sm TGR inh: -13%; AmpC detergent: -8%

Results for Fc1ccc(Br)cc1C1C=C(c2ccc(Br)s2)Nc2ncnn21 (stereo not given) ?
AMA1-RON2 inh: 32%; AmpC no deterg: -41%; RE007 growth inh: -16%; Sm TGR inh: 1.3µM*; AmpC detergent: 1%

What do the screens show for `Cc1ccc(-c2nc(CS(=O)CC(=O)N3CCN(c4ccc(F)cc4)CC3)c(C)o2)cc1` (stereo not given)?
AMA1-RON2 inh: -2%; AmpC no deterg: 186%; RE007 growth inh: 2%; Sm TGR inh: -32%; AmpC detergent: 3%

Results for CCOC(=O)NNc1ccccc1 ?
AMA1-RON2 inh: -19%; AmpC no deterg: -2%; RE007 growth inh: 232%; Sm TGR inh: -8%; AmpC detergent: -5%

What do the screens show for `Cc1c(C)n(Cc2ccccc2)c2ncnc(N)c12`?
AMA1-RON2 inh: -17%; AmpC no deterg: -37%; RE007 growth inh: -5%; Sm TGR inh: 0%; AmpC detergent: -16%

What do the screens show for `COc1ccc(CNC(=O)Cn2c(=O)n3nc(-c4ccc(OC)cc4)nc3c3ccccc32)cc1`?
Sm TGR inh: 13%; AmpC detergent: 5%

What do the screens show for `CCCN(CCC)C1=N/C(=C\c2ccco2)C(=O)N1c1ccccc1`?
AMA1-RON2 inh: 13%; AmpC no deterg: -14%; RE007 growth inh: -13%; Sm TGR inh: 16µM*; AmpC detergent: 0%

What do the screens show for `COc1cccc(-c2nc(CS(=O)CC(=O)N3CCC4(CC3)OCCO4)c(C)o2)c1` (stereo not given)?
AMA1-RON2 inh: 4%; AmpC no deterg: 40%; RE007 growth inh: 1%; Sm TGR inh: 5µM*; AmpC detergent: inconclusive

How did CN1CCN(CC(=O)c2cc(C(C)(C)C)c(O)c(C(C)(C)C)c2)CC1 do in these assays?
AMA1-RON2 inh: -1%; AmpC no deterg: 43%; RE007 growth inh: -17%; Sm TGR inh: -29%; AmpC detergent: -8%

What do the screens show for `O=C(CF)NC(NC(=S)Nc1cccc([N+](=O)[O-])c1)C(Cl)(Cl)Cl` (stereo not given)?
AMA1-RON2 inh: -14%; AmpC no deterg: -43%; RE007 growth inh: -3%; Sm TGR inh: inconclusive; AmpC detergent: 0%

What do the screens show for `COc1ccc(NC(C)=[N+](C)CCNS(=O)(=O)c2ccc(Cl)cc2)cc1`?
AMA1-RON2 inh: -21%; AmpC no deterg: -7%; RE007 growth inh: -4%; Sm TGR inh: 35µM*; AmpC detergent: inconclusive

What do the screens show for `CC1(C)C(c2ccco2)=[N+]([O-])C2(CCCCC2=O)N1O` (stereo not given)?
AMA1-RON2 inh: -5%; AmpC no deterg: -17%; RE007 growth inh: 4%; Sm TGR inh: 50µM*; AmpC detergent: inconclusive

Results for CCCCN1Cc2c(nc3cc(-c4ccco4)[nH]n3c2=O)C1=O ?
AMA1-RON2 inh: 6%; AmpC no deterg: -56%; RE007 growth inh: -9%; Sm TGR inh: 20µM*; AmpC detergent: 2%
